Consider 18 molecules from PubChem BioAssay.

Molecules are shown by their SMILES. Values joined by “and” are separate entries in the source; they are usually repeats but may differ in a detail not shown here. Equal values may be shown once. Active and inactive are the calls of the source. Cut-off read from the data, not from the text of the source, unless noted: active = parasite load remaining mostly below about 12% (no sharp cut-off); inactive = mostly above about 10%. Peptide text beside a SMILES is read from it.

Experiment [1] in a line: liver-stage malaria parasite growth inhibition, primary screen, cell-based, HepG2, luciferase luminescence, HepG2 viability (AID 624349).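 Note: 100% = mean of DMSO negative control wells on the same plate.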 Conditions: P. berghei liver stage in HepG2, luciferase luminescence, concentration not given here; parasite load remaining: stronger effect = lower value; viability: measured here: HepG2 viability without parasites.
Experiment [2] in a line: stimulators of nuclear beta-catenin in C2C12, primary screen, imaging, WNT3A-conditioned medium, mouse C2C12, NPC library (AID 1117326; in the data active = nuclear beta-catenin stimulation mostly above about 4.2%, no sharp cut-off; inactive = mostly below about 10%). Conditions: stronger effect = higher value.

By viability is commonly meant a read-out of living cells in per cent, often relative to untreated cells. With `CC1CCC(NC(=O)N(CCCl)N=O)CC1` (configuration not stated), in experiment [1], the parasite load remaining was 62.2% (inactive) and 25.6% (inactive); the viability is 87.1% and 108%. Further, the nuclear beta-catenin stimulation in experiment [2] (at 10 µM) is 5.9% (inactive). The nuclear beta-catenin stimulation in experiment [2] (stimulation, at 2 µM) came out at 4.9%.
As for `CCCCCCc1ccc(O)cc1O`, in experiment [1], the parasite load remaining was 87.3% (inactive) and 55.4% (inactive); the viability is 71.9% and 91.6%. Further, the nuclear beta-catenin stimulation in experiment [2] (at 10 µM) was 7.5% (inactive). Further, the nuclear beta-catenin stimulation in experiment [2] (stimulation, at 2 µM) is 2.1%.
For `CN(C)CCOC(=O)C(c1ccccc1)C1(O)CCCC1` (configuration not stated), in experiment [1], the parasite load remaining was 73.9% (inactive) and 104% (inactive) and 58% (inactive). Moreover, the viability in experiment [1] is 70.9% and 70% and 90.8%. In addition, the nuclear beta-catenin stimulation was 0.3% (inactive) in experiment [2] (at 10 µM) and 1.3% in experiment [2] (stimulation, at 2 µM).
As for `CCN(CC)CCNC(=O)c1cc(Br)c(N)cc1OC`, in experiment [1], the parasite load remaining was 69.3% (inactive) and 155% (inactive); the viability is 93.9% and 89.2%. Besides, the nuclear beta-catenin stimulation in experiment [2] (at 10 µM) is 3.8% (inactive). The nuclear beta-catenin stimulation in experiment [2] (stimulation, at 2 µM) was -1%.
In the case of `Cc1c(NC(=O)c2cccnc2)c(=O)n(-c2ccccc2)n1C`, in experiment [1], the parasite load remaining was 43.9% (inactive) and 167% (inactive) and 109% (inactive); the viability was 47% and 88.9% and 92.6%. Further, in experiment [2] (at 10 µM), the nuclear beta-catenin stimulation is -1.7% (inactive). In experiment [2] (stimulation, at 2 µM), the nuclear beta-catenin stimulation was 1.7%.
Turning to `COC(=O)[C@H](Cc1ccccc1)NC(=O)[C@@H](N)CC(=O)O` (H-Asp-Phe-OMe), in experiment [1], the parasite load remaining is 156% (inactive) and 74.6% (inactive); the viability was 84.2% and 212%. Besides, in experiment [2] (at 10 µM), the nuclear beta-catenin stimulation is 4.5% (inactive). For the same molecule, the nuclear beta-catenin stimulation in experiment [2] (stimulation, at 2 µM) was 1.1%.
Turning to `Oc1ccc(Cl)cc1Cc1cc(Cl)ccc1O`, in experiment [1], the parasite load remaining is 11.8% (inactive) and the viability amounted to 65.1%. For the same molecule, the nuclear beta-catenin stimulation in experiment [2] (at 10 µM) is 10.6% (inactive). In experiment [2] (stimulation, at 2 µM), the nuclear beta-catenin stimulation amounted to 5.8%.
In the same order, the values of `CO[C@@]12[C@H](COC(N)=O)C3=C(C(=O)C(C)=C(N)C3=O)N1C[C@@H]1N[C@@H]12` are -0.17% (inactive), 11%, 26.8% (inactive) and 11.6%.
The matching figures for `CC1(C)O[C@@H]2C[C@H]3[C@@H]4C[C@H](F)C5=CC(=O)CC[C@]5(C)[C@H]4[C@@H](O)C[C@]3(C)[C@]2(C(=O)CO)O1`: 156% (inactive), 105%, -1.9% (inactive) and 4%.
In the case of `O=c1[nH]c(=O)n([C@H]2C[C@H](O)[C@@H](CO)O2)cc1F`, in experiment [1], the parasite load remaining was 13.4% (inactive) and the viability came out at 75%. The nuclear beta-catenin stimulation in experiment [2] (at 10 µM) is 21% (inactive). For the same molecule, the nuclear beta-catenin stimulation in experiment [2] (stimulation, at 2 µM) turned out to be 21.6%.
On to `CC(=O)NO`, for which, in experiment [1], the parasite load remaining was 102% (inactive) and 55.8% (inactive); the viability is 71.8% and 93.7%. Also, the nuclear beta-catenin stimulation in experiment [2] (at 10 µM) is 0% (inactive). Besides, the nuclear beta-catenin stimulation in experiment [2] (stimulation, at 2 µM) came out at 0.9%.
Regarding `O=c1oc2c(O)c(O)cc3c(=O)oc4c(O)c(O)cc1c4c23`, in experiment [1], the parasite load remaining was 130% (inactive) and the viability worked out at 65.1%. The nuclear beta-catenin stimulation in experiment [2] (at 10 µM) is -1.4% (inactive). Further, the nuclear beta-catenin stimulation in experiment [2] (stimulation, at 2 µM) stood at 2.3%.
As for `C[C@@H]1CN(c2c(F)c(N)c3c(=O)c(C(=O)O)cn(C4CC4)c3c2F)C[C@H](C)N1`, in experiment [1], the parasite load remaining is 16.6% (inactive). For the same molecule, in experiment [1], the viability came out at 70%. In addition, the nuclear beta-catenin stimulation was -1.1% (inactive) in experiment [2] (at 10 µM) and -1.1% in experiment [2] (stimulation, at 2 µM).
Turning to `CN(C)/N=N/c1nc[nH]c1C(N)=O`, in experiment [1], the parasite load remaining was 56% (inactive) and 17.1% (inactive); the viability was 91.9% and 74%. In addition, in experiment [2] (at 10 µM), the nuclear beta-catenin stimulation was 1.8% (inactive). In addition, the nuclear beta-catenin stimulation in experiment [2] (stimulation, at 2 µM) is -1.7%.
As to `Oc1ccc(OCc2ccccc2)cc1`, in experiment [1], the parasite load remaining is 144% (inactive) and the viability was determined as 102%. Also, the nuclear beta-catenin stimulation in experiment [2] (at 10 µM) is 2.5% (inactive). The nuclear beta-catenin stimulation in experiment [2] (stimulation, at 2 µM) stood at 1.1%.
Take `O=C(OCC(O)CO)c1ccccc1Nc1ccnc2cc(Cl)ccc12` (configuration not stated): in experiment [1], the parasite load remaining is 9.85% (inactive) and 91.3% (inactive) and 74.6% (inactive); the viability was 47.1% and 73.6% and 92%. Moreover, in experiment [2] (at 10 µM), the nuclear beta-catenin stimulation is 3.1% (inactive). Moreover, the nuclear beta-catenin stimulation in experiment [2] (stimulation, at 2 µM) is -0.3%.
Turning to `CCCCCC(C)N` (configuration not stated), the parasite load remaining in experiment [1] was 115% (inactive) and 42.4% (inactive). The viability in experiment [1] was 77.1% and 86.1%. The nuclear beta-catenin stimulation in experiment [2] (at 10 µM) is 1.8% (inactive); in experiment [2] (stimulation, at 2 µM), 3.7%.
For the molecule `CC(=O)OCC(=O)[C@@]1(O)[C@H](C)C[C@H]2[C@@H]3CCC4=CC(=O)C=C[C@]4(C)[C@@]3(F)[C@@H](O)C[C@@]21C`, the parasite load remaining in experiment [1] was 64% (inactive) and 76.2% (inactive). Further, the viability in experiment [1] was 116% and 94.5%. Besides, the nuclear beta-catenin stimulation in experiment [2] (at 10 µM) is -1.1% (inactive); in experiment [2] (stimulation, at 2 µM) it was -2.1%.
